# Results as given in PubChem BioAssay AID504333 (National Center for Advancing Translational Sciences (NCATS), 2011).
# Among all 360,000 compounds or so, about 16,000 (4.4%) were called active. Roughly 9% stayed inconclusive and do not appear here. Calls follow the shape of the dose curve; as a rule, active = well fitted inhibition curve with a large enough effect; inconclusive = small, poorly fitted or top-dose-only effect; inactive = no such curve, though single readings can be large or run the other way. The list comes from a sample in which actives are over-represented; it also holds similar structures and randomly drawn compounds.
# Molecular target: Bromodomain adjacent to zinc finger domain protein 2B (Homo sapiens) (UniProt Q9UIF8)
# Sequence (Q9UIF8 whole entry, looked up, the tested form may be a part): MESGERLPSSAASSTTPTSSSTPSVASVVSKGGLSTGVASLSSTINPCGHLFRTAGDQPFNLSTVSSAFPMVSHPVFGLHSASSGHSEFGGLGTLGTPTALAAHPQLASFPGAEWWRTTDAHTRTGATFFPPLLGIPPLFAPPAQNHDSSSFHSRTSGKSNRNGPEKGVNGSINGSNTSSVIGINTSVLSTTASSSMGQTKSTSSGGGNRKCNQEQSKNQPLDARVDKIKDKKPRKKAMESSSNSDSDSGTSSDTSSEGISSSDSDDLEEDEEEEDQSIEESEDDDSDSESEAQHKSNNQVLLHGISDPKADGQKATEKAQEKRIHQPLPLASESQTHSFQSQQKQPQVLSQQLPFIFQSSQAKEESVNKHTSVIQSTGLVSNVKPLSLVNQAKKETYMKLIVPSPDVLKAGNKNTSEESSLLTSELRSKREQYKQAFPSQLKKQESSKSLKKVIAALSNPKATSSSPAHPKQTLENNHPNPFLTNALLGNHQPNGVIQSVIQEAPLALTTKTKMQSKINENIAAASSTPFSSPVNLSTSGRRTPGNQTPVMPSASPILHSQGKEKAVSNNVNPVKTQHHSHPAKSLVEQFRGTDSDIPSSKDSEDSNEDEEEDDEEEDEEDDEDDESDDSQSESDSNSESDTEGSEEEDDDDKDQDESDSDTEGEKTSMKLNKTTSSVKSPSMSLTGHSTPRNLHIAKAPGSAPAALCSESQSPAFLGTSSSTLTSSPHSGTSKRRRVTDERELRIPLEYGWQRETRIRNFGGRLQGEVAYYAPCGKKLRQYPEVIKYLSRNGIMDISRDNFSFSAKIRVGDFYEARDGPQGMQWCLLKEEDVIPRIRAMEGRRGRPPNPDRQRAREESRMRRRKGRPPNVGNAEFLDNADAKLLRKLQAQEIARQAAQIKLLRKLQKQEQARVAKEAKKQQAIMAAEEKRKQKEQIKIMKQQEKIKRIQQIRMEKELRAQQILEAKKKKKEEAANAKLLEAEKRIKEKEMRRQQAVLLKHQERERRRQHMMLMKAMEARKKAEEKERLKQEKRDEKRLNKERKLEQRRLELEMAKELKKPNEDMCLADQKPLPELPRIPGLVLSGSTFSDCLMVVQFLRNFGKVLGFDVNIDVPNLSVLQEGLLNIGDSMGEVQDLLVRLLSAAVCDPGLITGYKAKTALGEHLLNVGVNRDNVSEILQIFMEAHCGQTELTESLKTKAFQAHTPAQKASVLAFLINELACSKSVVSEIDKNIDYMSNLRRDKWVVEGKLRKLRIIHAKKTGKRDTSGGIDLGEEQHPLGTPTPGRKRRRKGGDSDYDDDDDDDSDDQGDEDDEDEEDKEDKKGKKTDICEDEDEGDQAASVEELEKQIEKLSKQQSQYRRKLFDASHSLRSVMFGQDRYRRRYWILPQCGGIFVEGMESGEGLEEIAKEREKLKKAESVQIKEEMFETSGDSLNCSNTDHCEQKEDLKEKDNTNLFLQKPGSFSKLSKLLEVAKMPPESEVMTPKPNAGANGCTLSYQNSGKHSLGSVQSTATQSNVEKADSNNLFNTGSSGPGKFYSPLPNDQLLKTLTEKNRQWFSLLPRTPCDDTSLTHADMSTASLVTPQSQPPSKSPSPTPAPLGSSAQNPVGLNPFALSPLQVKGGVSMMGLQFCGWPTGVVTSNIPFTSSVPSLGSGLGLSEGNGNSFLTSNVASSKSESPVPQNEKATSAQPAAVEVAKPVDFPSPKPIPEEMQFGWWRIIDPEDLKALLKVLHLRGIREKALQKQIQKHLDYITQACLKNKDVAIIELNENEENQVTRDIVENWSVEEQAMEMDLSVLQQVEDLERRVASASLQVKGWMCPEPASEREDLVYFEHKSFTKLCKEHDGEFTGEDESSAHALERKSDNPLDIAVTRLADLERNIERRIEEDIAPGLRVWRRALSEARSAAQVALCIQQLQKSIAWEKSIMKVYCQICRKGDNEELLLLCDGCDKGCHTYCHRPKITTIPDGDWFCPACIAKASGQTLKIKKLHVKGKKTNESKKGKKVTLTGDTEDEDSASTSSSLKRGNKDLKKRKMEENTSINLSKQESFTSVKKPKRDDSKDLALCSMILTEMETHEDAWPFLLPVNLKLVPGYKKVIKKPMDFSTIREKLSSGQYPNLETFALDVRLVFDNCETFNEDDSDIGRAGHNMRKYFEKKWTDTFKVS
# Assay: qHTS Assay for Inhibitors of BAZ2B; also: nearly all actives have a fitted effect of over 60% in size
# Details: AlphaScreen BAZ2B-H3K14Ac peptide displacement; series mostly up to 114 µM; activity change, negative = inhibition: at the top concentration
# In short: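 Protein-peptide AlphaScreen: BAZ2B 50 nM, b-H3K14Ac 50 nM, 1x PBS pH 7.4 + 0.01% Tween-20. Preincubation 30 min RT; cpd 30 min RT (top 110 uM); beads 20 min RT, light-protected.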
# % is scaled to controls: 0 for no effect and ±100 for the full control effect; potency is read from the fitted curve at half-maximal effect.
SMILES,"activity change, negative = inhibition",Potency
Nc1ccc2nc3c(=O)[nH]c(=S)[nH]c3nc2c1,–,31.6 µM (active)
O=[N+]([O-])C(=c1ccc2c(c1)N1C3=C(CCCC3)CC3CCCCC31N=2)[N+](=O)[O-] (configuration not stated),–,44.7 µM (active)
Cc1ccc(/C=C2\SC(=S)N(CCC(=O)Nc3ccc(O)cc3)C2=O)cc1,0.0674% (inactive),–
Cc1oc2c(C)c3oc(=O)c(CC(=O)N[C@@H](CC(C)C)C(=O)N[C@@H](Cc4ccccc4)C(=O)O)c(C)c3cc2c1C,–,35.5 µM (active)
Cc1ccc(CCNC(=O)Cn2c(-c3cccs3)cc3cc(F)ccc32)cc1,-8.55% (inactive),–
COc1cccc(C(=O)Nc2ccc3nc4n(c(=O)c3c2)CCCCC4)c1,-12.9% (inactive),–
CCOCCCn1c(SCC(=O)Nc2ccc(CC)cc2)nc2ccccc2c1=O,11.4% (inactive),–
O=C(CSc1oc(-c2ccco2)nc1S(=O)(=O)c1ccc(Cl)cc1)c1ccccc1,15.2% (inactive),–
CN(C)c1cccc(C(=O)Nc2nc3ccc(S(=O)(=O)NC(C)(C)C)cc3s2)c1,-20.8% (inactive),–
Cc1ccc(C)c(Cn2c(C(=O)O)c(CNCc3cccs3)c3ccccc32)c1,-15.7% (inactive),–
O=C(CC1Oc2ccc(Cl)cc2NC1=O)NCc1ccccc1 (configuration not stated),-8.67% (inactive),–
Cc1ccc(CSc2nc3cccnc3n2Cc2ccc(C(=O)NC3CC3)cc2)cc1,6.32% (inactive),–
CCOc1ccc(C(=O)Nc2nccs2)cc1[N+](=O)[O-],6.29% (inactive),–
Cc1noc2ncnc(NCc3ccccc3Cl)c12,15% [at 57.1 µM] (inactive),–
CC(=O)c1nn(-c2ccc(OC(F)(F)F)cc2)nc1Nc1ccccc1,-1.58% (inactive),–
Cc1cc(/C=N/Nc2ccc([N+](=O)[O-])cn2)c(C)n1-c1cccc(C(=O)O)c1,–,44.7 µM (active)
ON=C1/C(=N\O)CC2(C/C1=N/O)OCCO2,–,22.4 µM (active)
O=C(Cn1ccc(=O)[nH]c1=O)Nc1ccc(C(=O)O)c(O)c1,-11% (inactive),–
CC(=O)Nc1cccc(-c2csc(Nc3cccc(C)n3)n2)c1,-4.54% (inactive),–
COc1ccc(/C=C/C(=O)OCC(=O)Nc2cccc(Oc3ccccc3)c2)c(OC)c1,0.384% (inactive),–
CSCCC(NC(=O)c1ccco1)C(=O)OCC(=O)Nc1ncc(Cl)c(C)c1Cl (configuration not stated),-37.8% (inactive),–
Cc1ccc(CN2CCN(/N=C/c3ccco3)CC2)c(C)c1,–,50.1 µM (active)
c1ccc(COc2ccccc2CNCc2cccnc2)cc1,-30.5% (inactive),–
Cc1ccc(OCCSc2nc(C)c(Cc3ccccc3)c(=O)[nH]2)cc1,-2.49% (inactive),–
Cc1ccccc1C(=O)NC(=S)Nc1ccc(N2CCN(C(=O)c3ccccc3)CC2)cc1,0.365% (inactive),–
CC(CNC(=O)c1nnc(Cc2cccc(F)c2)o1)c1ccccc1 (configuration not stated),-16.7% (inactive),–

SMILES,"activity change, negative = inhibition",Potency
Oc1c(Br)cccc1/C=N/Nc1c(F)c(F)c(F)c(F)c1F,-1.1% (inactive),–
O=c1[nH]c(NCCO)nnc1Cc1ccc(Cl)cc1,-11.6% (inactive),–
COc1ccccc1CNS(=O)(=O)c1cc(Br)cc2c1N(C(C)=O)C(C)C2 (configuration not stated),-0.972% (inactive),–
COc1ccc(C2C(C#N)=C(N)Oc3n[nH]c(C)c32)cc1CN1CCN(c2ccc(F)cc2)CC1 (configuration not stated),–,50.1 µM (active)
N#C/C(=C\c1ccc(O)c(O)c1)C(=O)NCc1ccccc1,–,12.6 µM (active)
CCCNC(=O)C1CCC(Cn2c(=O)c3sccc3n(Cc3ccccc3F)c2=O)CC1 (configuration not stated),-3.32% (inactive),–
COc1ccc(C(=O)/C=C/c2cccnc2)c(OC)c1,2.6% (inactive),–
O=C1CSC2(C(=O)N(Cc3ccccc3)c3ccccc32)N1c1cccc(F)c1 (configuration not stated),-33% (inactive),–
O=C(NC(=S)Nc1ccccc1C(=O)O)c1ccc(-c2ccc(Br)cc2)o1,–,44.7 µM (active)
Cc1ccn2cc(-c3nonc3C)cc2c1,–,56.2 µM (active)
O=[N+]([O-])c1ccc(F)cc1Oc1nc(-c2cccnc2)nc2ccccc12,-16.4% (inactive),–
OC(C#CCN1CCOCC1)(c1ccccc1)C1CCCCC1 (configuration not stated),-5.69% [at 57.1 µM] (inactive),–
Cc1ccc(Nc2nc(Cl)c(C=O)s2)cc1,-12% (inactive),–
CCN1C(=O)/C(=C2\SC(N3CCCCC3)=NC2=O)c2ccccc21,–,39.8 µM (active)
Cc1ccc(Nc2ccccc2N)cc1,–,44.7 µM (active)
COc1ccc(Cl)cc1NC(=O)CN(C)C(=O)c1cc2ccccc2cc1OC,0.538% (inactive),–
CCCOc1ccc(-c2cccc(NS(=O)(=O)c3ccccc3)c2)nn1,14.1% (inactive),–
COc1ccccc1NC(=O)Cn1cnc2ccc(S(=O)(=O)N3CCC(C)CC3)cc2c1=O,-23.3% (inactive),–
CCOC(=O)c1ccc(NC(=O)CC2C(=O)N(c3cccc(OC)c3)C(=O)N2C2CCCCC2)cc1 (configuration not stated),-9.85% (inactive),–
CCn1c2ccccc2c2cc(NC(=O)COC(=O)c3ccccc3Br)ccc21,-36.9% (inactive),–
Cc1ccc(CNC(=O)CCc2c(C)nc3c(c(C)nn3-c3ccccc3)c2C)cc1,-0.737% (inactive),–
CCOC(=O)C1CCCCN1Cc1ccc(OC)c(OC)c1OC (configuration not stated),–,31.6 µM (active)
CCOc1ccc(NC(=O)c2ncoc2-c2ccco2)cc1,-33.1% (inactive),–
O=c1cc(CSc2ncn[nH]2)[nH]c2ccc(F)cc12,5.18% (inactive),–
Oc1c(CN2CCCC2)cc(COCc2ccccc2)c2cccnc12,–,17.8 µM (active)
CCN(CC)CCNC(=O)c1cc2c(=O)oc3ccc(C)cc3c2s1,-4.73% (inactive),–

SMILES,"activity change, negative = inhibition",Potency
COc1ccc(OC)c(-c2nc(C(N)=O)c3c(n2)n(-c2ccc4c(c2)OCO4)c(=O)n3C)c1,-5.87% (inactive),–
O=C(CN1CCSCC1)N/N=C/c1ccc(F)cc1,–,50.1 µM (active)
CCN(CC)c1ccc(NC(=O)CN2C(=O)c3cccnc3Oc3ccc(Cl)cc32)c(C)c1,2.11% (inactive),–
COc1ccc(CCNC(=O)c2nn(C)c3c2CSc2ccccc2-3)cc1OC,-28.5% (inactive),–
Cc1cc(NC(=O)C2CCC(CNS(=O)(=O)c3ccc(Br)s3)CC2)ccc1Br (configuration not stated),0.805% (inactive),–
Cc1ccc(C)c(N2CCN(C(=O)C3CCC(CNS(=O)(=O)c4cccs4)CC3)CC2)c1 (configuration not stated),-36.8% (inactive),–
CC(C)c1ccc(NC(=O)c2ccc(Cn3nc(N4CCN(c5ccccc5)CC4)ccc3=O)o2)cc1,–,39.8 µM (active)
Cc1cnc(NC(=O)C2CCCC2)s1,1.74% (inactive),–
COc1cccc(S(=O)(=O)NCc2ccc(C(=O)NCc3ccccn3)cc2)c1,-1.71% (inactive),–
CCC(=O)N1c2ccccc2CC1C(=O)N1CCN(c2ccccc2F)CC1 (configuration not stated),-9.61% (inactive),–
Cc1nn(-c2ccc([N+](=O)[O-])cc2)c(N)c1-c1ccccc1,–,70.8 µM (active)
Cc1cc(OCC(=O)NC2CCN(C)CC2)ccc1[N+](=O)[O-],-3.49% (inactive),–
CC(=O)NC(Cc1c[nH]c2ccccc12)C(=O)O (configuration not stated),-15.6% (inactive),–
O=C(CCCOc1ccccc1)Nc1cccc(C(=O)O)c1,0.447% (inactive),–
Cc1ccc(CNC(=O)CSc2c3c(nc4cc(Cl)ccc24)CCCC3)cc1,-0.494% (inactive),–
Cc1ccc(N/C=C/C(=O)c2ccccc2)cc1C,-4.96% (inactive),–
Cc1ccc(NC(=O)c2cccs2)cc1S(=O)(=O)N(C)C,9.52% (inactive),–
O=C(NCCCO)c1nn(-c2ccc(Cl)cc2)nc1CO,1.22% (inactive),–
COc1ccc(S(=O)(=O)NCc2ccc(C(=O)N(C)Cc3ccco3)cc2)cc1,-3.81% (inactive),–
COc1ccc(-c2cc(=O)c3c(O)cc(O[C@@H]4O[C@H](CO[C@@H]5O[C@@H](C)[C@H](O)[C@@H](O)[C@H]5O)[C@@H](O)[C@H](O)[C@H]4O)cc3o2)cc1O,-3.8% (inactive),–
CCOc1cc(CNn2c(C)nnc2SCC(=O)NC(C)(C)C)ccc1OCC(=O)NC(C)(C)C,0.418% (inactive),–
O=C(NCCCc1ccccc1)C(=O)c1c[nH]c2ccccc12,-19% (inactive),–
O=C(CNC(=O)c1cccnc1)N/N=C/c1cccnc1,-15.3% (inactive),–
COC(=O)c1ccccc1NC(=O)c1ccc2c(=O)n3c(nc2c1)CCCCC3,0.816% (inactive),–
COc1ccc(-c2cn3nc(N4CCC(C(=O)Nc5cccc(C)c5C)CC4)sc3n2)cc1,0.408% (inactive),–
COc1ccc(-c2noc(CCC(=O)N(C)c3ccccc3C)n2)cc1,6.51% (inactive),–

SMILES,"activity change, negative = inhibition",Potency
Cc1nnc(SCC(=O)Nc2ccc(S(=O)(=O)Nc3ccc(Cl)nn3)cc2)s1,–,50.1 µM (active)
CC1CCN(S(=O)(=O)c2ccc3c(c2)N(CC(=O)NCc2ccccc2Cl)C(=O)CO3)CC1,-6.03% (inactive),–
COc1ccc(C(=O)NCCCN2CCOCC2)cc1Br,-2.68% (inactive),–
O=C1C(Cc2ccc(O)cc2)NC(=S)N1Cc1ccccc1 (configuration not stated),-1.83% (inactive),–
COc1ccc2c(Sc3ccc(C)cc3)c(C(=O)NC(C)c3ccccc3)[nH]c2c1 (configuration not stated),-17.5% (inactive),–
Cc1cccc(C2c3[nH]c4ccccc4c3CCN2C(=O)c2cc(-c3cccn3C)n[nH]2)n1 (configuration not stated),–,12.6 µM (active)
COc1ccc(CCNC(=O)c2c3c(nc4ccccc24)C(=O)N(C2CCCCC2)C3)cc1OC,-11.2% (inactive),–
COc1cc(/C=N/NC(=O)c2cc(C)n(-c3ccc(F)cc3)c2C)cc(OC)c1O,-35.5% (inactive),–
O=C(C1CCCN(S(=O)(=O)c2cccc3nonc23)C1)N1CCN(c2ccccc2F)CC1 (configuration not stated),-31.9% (inactive),–
COc1ccc(CCNC(=O)c2ccc(CSCc3ccc(C)cc3)o2)cc1OC,-31.1% (inactive),–
O=C(CCS(=O)(=O)c1ccccc1)NC1CCCC1,-1.71% (inactive),–
Cc1ccc(S(=O)(=O)n2nc(-c3ccc(Cl)cc3)nc2NCc2ccccc2)cc1,3.65% (inactive),–
CC(=O)c1ccc(NC(=O)c2nc3nc(C)cc(C(F)F)n3n2)cc1,0.583% (inactive),–
Cc1cccc2c(=O)cc(CSc3ccccc3NC(=O)C(C)C)[nH]c12,4.37% (inactive),–
CCc1ccccc1NC(=O)N1CCN(C(=O)c2nsc3ccccc23)CC1,9.41% (inactive),–
COc1ccc(Cl)cc1NC(=O)CCS(=O)(=O)c1cc2c(cc1C)NC(=O)CO2,-16.3% (inactive),–
Cc1cccc(CNC(=O)c2cnc3sc(N4CCCCC4)nn3c2=O)c1,11.1% (inactive),–
COc1ccc(C)cc1NC(=O)CCc1c(C)nn(-c2ccc(N3CCOCC3)nn2)c1C,-14.2% (inactive),–
COc1ccc(Br)cc1CNC(=O)c1cc(=O)[nH]c2ccc(S(=O)(=O)N3CCCC3)cc12,0.679% (inactive),–
CCOC(=O)c1c(C)[nH]c(CCC(=O)NCCCN2CCN(c3cc(C)ccc3C)CC2)c1C,-32.7% (inactive),–
CCOC(=O)c1csc(NC(=O)Nc2cccc(OC)c2)n1,-4.77% (inactive),–
COc1ccc(NC(=O)Nc2cccc(-c3noc(C)n3)c2)cc1,2.5% (inactive),–
CCOc1cc(C(=O)Nc2nnc3n2CCS3)cc(OCC)c1OCC,13.3% (inactive),–
Cc1c(C)n(Cc2ccc(Cl)cc2)c2ccc(C(=O)NCCCN3CCOCC3)cc12,–,39.8 µM (active)
